The record followed here is ChEMBL document CHEMBL4513141, “CO-ADD screening of NIH (USA) - Clinical Collection” (2021).

SMILES strings stand for the structures. The whole screen tested about 23,000 compounds, of which about 30 (0.1%) showed an effect of 50% or more. This excerpt belongs to a sample that is enriched for strong results. Entries with a potency or affinity are not part of this list.

By Inhibition is commonly meant the drop in the measured response relative to a control, in per cent.

This assay deals with Pseudomonas aeruginosa. The settings on record: Concentration 20 uM; ASSAY_TEST Inhibition of Bacterial Growth; detection method Absorption (OD600); MEDIA CAMHB; plate type 384well; NBS; CORNING #3640; time 18 hr.
Regarding `Cn1c(=O)c2nc[nH]c2n(C)c1=O.O` [THEOPHYLLINE], the Inhibition came to 16.98%.

The molecule `Cc1nnc2n1-c1ccc(Cl)cc1C(c1ccccc1)=NC2` [ALPRAZOLAM] yielded an Inhibition of 52.22%.

Consider `Cc1ncc2n1-c1ccc(Cl)cc1C(c1ccccc1F)=NC2.Cl` [MIDAZOLAM HYDROCHLORIDE], for which the Inhibition is reported as 11.86%. In the case of `CN1C(=O)CN=C(c2ccccc2)c2cc(Cl)ccc21` [DIAZEPAM] it was 6.74%.
